The record followed here is PubChem BioAssay AID602261 (Sanford-Burnham Center for Chemical Genomics, 2012).

In all, about 360,000 compounds went through this assay and about 2,400 (0.67%) were called active. What follows is part of a selection rich in actives, with near analogues and random picks from the rest. Values without a mark were called inactive.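 Rule for the calls: active = compounds whose normalised, plate-corrected inhibition of enzyme fluorescence in the single-dose primary screen is 50% or more; inactive = the rest.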

Chain of Fatty acid synthase (Homo sapiens) (P49327 whole entry, looked up): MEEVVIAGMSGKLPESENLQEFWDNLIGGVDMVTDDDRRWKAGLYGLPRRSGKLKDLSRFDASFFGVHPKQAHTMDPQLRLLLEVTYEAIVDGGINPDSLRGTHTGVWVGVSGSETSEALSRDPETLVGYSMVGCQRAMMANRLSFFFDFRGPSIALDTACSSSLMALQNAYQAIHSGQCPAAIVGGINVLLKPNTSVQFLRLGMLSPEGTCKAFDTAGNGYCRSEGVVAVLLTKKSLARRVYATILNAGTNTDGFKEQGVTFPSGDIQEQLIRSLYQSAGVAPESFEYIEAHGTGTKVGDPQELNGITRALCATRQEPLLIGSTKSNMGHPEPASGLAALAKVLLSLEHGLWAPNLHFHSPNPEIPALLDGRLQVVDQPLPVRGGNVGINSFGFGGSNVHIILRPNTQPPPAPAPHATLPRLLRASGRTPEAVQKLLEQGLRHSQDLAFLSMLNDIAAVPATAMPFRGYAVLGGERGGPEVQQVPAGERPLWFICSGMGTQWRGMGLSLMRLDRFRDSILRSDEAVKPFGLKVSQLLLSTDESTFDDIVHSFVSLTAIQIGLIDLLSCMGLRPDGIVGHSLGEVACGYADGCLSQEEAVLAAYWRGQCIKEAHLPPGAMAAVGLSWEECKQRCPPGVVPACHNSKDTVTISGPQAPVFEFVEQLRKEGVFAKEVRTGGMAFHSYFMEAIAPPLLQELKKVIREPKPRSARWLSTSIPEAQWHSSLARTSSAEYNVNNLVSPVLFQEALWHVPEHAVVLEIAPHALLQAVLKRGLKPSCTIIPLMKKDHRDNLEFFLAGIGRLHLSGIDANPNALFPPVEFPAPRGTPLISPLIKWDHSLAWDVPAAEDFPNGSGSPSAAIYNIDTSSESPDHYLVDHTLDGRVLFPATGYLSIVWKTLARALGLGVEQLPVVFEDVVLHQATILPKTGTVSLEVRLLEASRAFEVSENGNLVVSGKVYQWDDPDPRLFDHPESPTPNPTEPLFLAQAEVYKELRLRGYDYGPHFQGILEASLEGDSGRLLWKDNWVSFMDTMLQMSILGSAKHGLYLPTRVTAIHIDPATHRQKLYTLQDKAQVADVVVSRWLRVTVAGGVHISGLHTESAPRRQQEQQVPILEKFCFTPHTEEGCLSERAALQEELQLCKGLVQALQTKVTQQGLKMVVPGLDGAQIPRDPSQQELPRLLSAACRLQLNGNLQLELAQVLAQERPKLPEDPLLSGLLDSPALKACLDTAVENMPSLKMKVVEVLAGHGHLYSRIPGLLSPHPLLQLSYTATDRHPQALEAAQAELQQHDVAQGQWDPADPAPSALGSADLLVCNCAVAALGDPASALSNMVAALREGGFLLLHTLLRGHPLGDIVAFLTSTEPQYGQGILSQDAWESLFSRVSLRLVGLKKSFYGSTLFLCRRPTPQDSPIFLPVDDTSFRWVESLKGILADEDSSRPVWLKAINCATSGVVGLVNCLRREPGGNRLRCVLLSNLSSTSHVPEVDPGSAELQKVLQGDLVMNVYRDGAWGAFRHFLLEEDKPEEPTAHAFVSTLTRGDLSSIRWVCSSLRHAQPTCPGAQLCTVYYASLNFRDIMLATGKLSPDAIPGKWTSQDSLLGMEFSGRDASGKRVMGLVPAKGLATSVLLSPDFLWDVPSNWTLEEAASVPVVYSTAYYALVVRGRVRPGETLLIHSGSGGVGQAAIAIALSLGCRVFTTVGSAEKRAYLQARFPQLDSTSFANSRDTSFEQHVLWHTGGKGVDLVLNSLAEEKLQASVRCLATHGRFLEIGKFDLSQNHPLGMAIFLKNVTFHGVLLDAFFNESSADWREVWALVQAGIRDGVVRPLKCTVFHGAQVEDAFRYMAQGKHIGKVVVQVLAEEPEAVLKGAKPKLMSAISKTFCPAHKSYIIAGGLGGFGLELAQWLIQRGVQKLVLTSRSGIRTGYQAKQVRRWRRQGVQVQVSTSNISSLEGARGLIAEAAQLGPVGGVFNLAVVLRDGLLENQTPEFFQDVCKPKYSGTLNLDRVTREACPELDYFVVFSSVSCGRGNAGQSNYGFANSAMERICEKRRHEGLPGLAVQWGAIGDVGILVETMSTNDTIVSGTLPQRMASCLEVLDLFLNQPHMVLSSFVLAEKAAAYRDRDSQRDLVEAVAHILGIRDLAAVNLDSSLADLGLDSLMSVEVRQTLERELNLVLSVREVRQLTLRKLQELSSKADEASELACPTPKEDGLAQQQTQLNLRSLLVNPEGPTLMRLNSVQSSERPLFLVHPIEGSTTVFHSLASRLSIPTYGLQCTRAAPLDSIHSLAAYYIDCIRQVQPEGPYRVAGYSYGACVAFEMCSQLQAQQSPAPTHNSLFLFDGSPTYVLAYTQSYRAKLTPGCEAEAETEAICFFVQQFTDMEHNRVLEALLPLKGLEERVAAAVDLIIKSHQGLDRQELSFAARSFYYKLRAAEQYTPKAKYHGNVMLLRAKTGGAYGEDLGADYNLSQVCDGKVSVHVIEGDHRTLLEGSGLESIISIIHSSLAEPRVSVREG

This assay concerns the target Fatty acid synthase (Homo sapiens) (UniProt P49327). Kind of assay: inhibition of human FAS-TE enzyme activity – biochemical, fluorescence intensity, uHTS, primary screen (AID 602261).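 Note: 0% = DMSO with enzyme and 100% = substrate without enzyme.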 As to conditions: recombinant FAS-TE, OMFH fluorogenic substrate, fluorescence endpoint; at 15 µM; active compounds read high.
With `Cc1cccc(N(CC(=O)N2CCCC2)S(C)(=O)=O)c1C`, the inhibition was -4.4%. Consider `O=C(NCCN1CCOC1=O)C1CCC(=O)N(CCc2ccc(Cl)cc2)C1` (stereo not given), for which the inhibition is 0.7%. Regarding `CC(C=Cc1ccccc1)=NNS(=O)(=O)c1ccc([N+](=O)[O-])cc1`, the inhibition was 58.3% (active). For `O=C(Nc1cccc(C(F)(F)F)c1)c1ccc(N2CCNCC2)c([N+](=O)[O-])c1`, the inhibition is -5%.

Take `Cc1cc(Nc2cccc(F)c2)n2ncnc2n1`: the inhibition is -2.8%. The same measure for `Cc1csc(SCC(=O)N(c2ccccc2)C(C)C)n1`: -7.2%; for `CC(C)(C)N1C(=O)[C@H]2[C@@H](c3ccc(Br)cc3)N3C(=O)N(c4cccc(Cl)c4)C(=O)[C@@]3(C)[C@H]2C1=O`: 31.7%; for `Cc1ccc(S(=O)(=O)N2CCN(C(=O)c3ccccc3-c3nc4ccccc4s3)CC2)c(C)c1`: 15.3%. As for `C/C(=N\Nc1nc(N2CCOCC2)nc(N2CCOCC2)n1)c1ccc([N+](=O)[O-])cc1`, the inhibition was 57.8% (active).

For `CCN(CC)S(=O)(=O)c1ccc2[nH]c(=O)cc(C(=O)N(C)C3CCS(=O)(=O)C3)c2c1` (stereo not given), the inhibition is 0%. Turning to `CCOC(=O)c1nnn2c1nc(N1CCN(c3ccccc3)CC1)c1ccccc12`, the inhibition was 19.9%. In the case of `O=C(COC(=O)Cc1ccc([N+](=O)[O-])cc1)NC1CCCCCC1`, the inhibition was 22.7%.

With `CC(C)=CCc1ccc(O)c(=O)cc1C(C)C`, the inhibition was -0.3%.

On to `Cc1ccc([C@H]2N[C@]3(CCCN(CC4CCCCC4)C3=O)[C@H]3C(=O)N(Cc4ccccc4)C(=O)[C@@H]23)cc1`, for which the inhibition is 21.4%.

On to `CCCOC(=O)c1ccc(N2C(=O)c3ccccc3C2=O)cc1`, for which the inhibition is -2.6%. Turning to `CSCCC(NC(=O)COc1ccccc1)C(=O)OCCOc1ccc(Br)cc1` (stereo not given), the inhibition was 21.8%. In the case of `CC1CCCCC1NC(=O)C1CCCN1S(=O)(=O)c1cccc2nsnc12` (stereo not given), the inhibition is -4.8%. With `CC(c1ccco1)N(C(=O)COc1ccccc1[N+](=O)[O-])c1ccccn1` (stereo not given), the inhibition was 6.4%. `O=S(=O)(c1ccc(F)cc1)n1ccc(-c2cnc(-c3ccccc3)s2)n1`: the inhibition was 67.2% (active).

As to `O=C(CNC(=O)OCc1ccccc1)NC1CCCCNC1=O` (stereo not given), the inhibition was -2.6%. As for `CCCCc1nc2cc(C(=O)NCCc3cnn(C)c3)ccc2o1`, the inhibition is -2.8%. For the compound `N[C@@H](Cc1ccccc1)C(=O)N1CCC(C(=O)NCC(=O)Nc2ccc(F)cc2)CC1`, the inhibition was -6.7%. Consider `COC(=O)[C@]1(CC(C)C)N[C@H](c2ccc(SC3CCCCC3)cc2)[C@@H]2C(=O)N(C)C(=O)[C@@H]21`, for which the inhibition was 22.5%. The same measure for `CC1=C(C(=O)OCC2CCCCC2)C(c2ccc(F)cc2)NC(=O)N1` (stereo not given): 17.2%. The value for `COc1ccc(C(=O)NN2C(=O)C3C(c4ccccc4)C=CC(c4ccccc4)C3C2=O)cc1` (stereo not given) was 33.6%; that for `C/C(=N\Nc1ccc([N+](=O)[O-])cc1)c1ccc(-n2nncc2C(C)(C)C)cc1` was -16%.

Consider `O=[N+]([O-])c1c(NCCO)cc(Sc2nc3ccccc3s2)c2nonc12`, for which the inhibition is 83.1% (active). For `O=C(Nc1ccccc1Cl)c1ccccc1S(=O)(=O)c1ccccc1[N+](=O)[O-]`, the inhibition is 6.3%.

`COCCCNCC(=O)Nc1sc(C)c(C)c1C(=O)OC`: the inhibition is -3.7%.

On to `CCCCNC(=O)OC1CC2CC1[C@H]1CCCCN1C2=O` (stereo not given in full), for which the inhibition is -13%. With `CCC1OC(c2ccc([N+](=O)[O-])cc2)=Nc2ccccc21` (stereo not given), the inhibition is 14.7%. Take `Cc1ccc(NC(=O)[C@H](Cc2ccccc2)NC(=O)CC[C@H]2O[C@@H](n3ccc(=O)[nH]c3=O)[C@H](O)[C@@H]2O)cc1C`: the inhibition was -9.9%. Take `CCOC(=O)N1CCN(S(=O)(=O)N2CCCC(C(=O)NCCCN3CCC(C)CC3)C2)CC1` (stereo not given): the inhibition was -9%. `CCCSc1ccc([C@H]2N[C@@](Cc3ccccc3)(C(=O)OC)[C@H]3C(=O)N(C)C(=O)[C@@H]23)cc1`: the inhibition is 17.3%. In the case of `COc1ccccc1CNC(=O)CCCn1c(=O)c2ccccc2n(CC(=O)NC2CCCC2)c1=O`, the inhibition is -7.6%.

`COCCSc1nnc(NC(=O)c2cc(OC)c(OC)cc2[N+](=O)[O-])s1`: the inhibition was -10.4%. The same measure for `COc1cccc(-c2sc3ccc(OC)cc3c2-c2ccc(OCCN3CCCCC3)cc2)c1`: 15.5%; for `O=C1C2N=NN(CC(=O)N3N=C(c4cccc5ccccc45)CC3c3ccccc3)C2C(=O)N1c1ccccc1` (stereo not given): 84.2% (active); for `CNC(=O)c1[nH]cnc1C(=O)N[C@@H](CC(C)C)C(=O)OC(C)(C)C`: -5.3%. The value for `Cc1cc(Cl)ccc1OCCCC(=O)Nc1cccc(-n2cnnn2)c1` was 30.3%. As for `O=C(c1ccc2c(c1)C(=O)N(c1ccc(Cl)cc1)C2=O)N1CCN(c2ccccn2)CC1`, the inhibition was -5.5%. The same measure for `COc1ccc2nc(Nc3nc4cc5c(cc4s3)OCCO5)sc2c1`: 66.6% (active). As for `CCCCCCSc1ccc([C@@H]2[C@@H]3C(=O)N(CC)C(=O)[C@@H]3[C@]3(C(=O)OC)CCCCN23)cc1OC`, the inhibition was 23.1%.

Take `Nc1ccc(SCCN2C(=O)c3ccccc3C2=O)cc1`: the inhibition is -1.7%. Consider `COCCNC(=O)CCCn1c(=O)c2ccccc2n(Cc2cccc([N+](=O)[O-])c2)c1=O`, for which the inhibition is 55.7% (active). The same measure for `CC(=O)Nc1ccc2c3c(ccc([N+](=O)[O-])c13)CC2`: -4%; for `COc1ccc(OC)c(S(=O)(=O)N2CCCC(C(=O)N3CCC(C(N)=O)CC3)C2)c1` (stereo not given): -9.7%; for `O=C(Nc1cccc(S(=O)(=O)Nc2ccc(Cl)cc2)c1)c1ccc2c(c1)OCCO2`: 54% (active). For `Cc1noc(C)c1C(=O)N1CCC1(C)C(=O)NS(=O)(=O)c1ccc(C#N)cc1` (stereo not given), the inhibition was -9%. For the compound `COc1ccc(CNC(=O)CCCn2nc(C)c([N+](=O)[O-])c2C)cc1`, the inhibition is 10.9%. The same measure for `CC(NS(=O)(=O)c1ccc(Cl)cc1)C(=O)Nc1ccc2c(c1)OCCO2` (stereo not given): -2.1%; for `Cc1sc2nc(-c3ccccc3F)oc(=O)c2c1C`: 54.7% (active); for `CCCCOC(=O)NCN1C(=O)C2C3C=CC(C3)C2C1=O` (stereo not given): -2.4%.

As for `CCCNC(=O)COc1coc(CN2CCN(Cc3ccccc3)CC2)cc1=O`, the inhibition was -9.4%. On to `O=C(O)c1ccc(COc2c(F)c(F)cc(F)c2F)o1`, for which the inhibition was -6.9%. Consider `CCOC1=C2[C@@H](CN(S(=O)(=O)c3ccc(C)cc3)[C@H]2c2ccccc2F)[C@H]2C(=O)N(Cc3ccccc3)C(=O)[C@H]2C1`, for which the inhibition is 35.8%. As to `Cc1ccc(C)c(NC(=O)COC(=O)CSc2ccccc2)c1`, the inhibition is -9.4%.

Take `CC[C@@]12C(=O)N(c3ccccc3)C(=O)N1[C@H](c1ccc(Br)cc1)[C@@H]1C(=O)N(C(C)(C)C)C(=O)[C@@H]12`: the inhibition is 13.2%.

Regarding `COc1ccc(CN2C(CC(=O)Nc3cccnc3)c3ccc(C(F)(F)F)cc3S2(=O)=O)cc1` (stereo not given), the inhibition is 14.3%. The value for `O=[N+]([O-])c1ccc(NS(=O)(=O)c2ccccc2)c(Cl)c1` was -7%.

Regarding `CC(=O)c1ccc(S(=O)(=O)N2CCC3(CC2)OCCO3)cc1`, the inhibition was -3.8%. With `COc1ccc2nc(N3CCN(C(=O)c4ccc([N+](=O)[O-])o4)CC3)sc2c1`, the inhibition is 10.7%. With `Cn1c(NN)nc2sc3c(c2c1=O)CCC3`, the inhibition is 0%. As to `CC(=O)c1sc(N/N=C/c2ccc(C(C)C)cc2)nc1C`, the inhibition is 58.4% (active). In the case of `COc1ccc([N+](=O)[O-])cc1N(CC(O)Cn1nnc2ccccc21)S(=O)(=O)c1ccc(C)cc1` (stereo not given), the inhibition was 51.1% (active). As for `C/C(=N\NC(=O)c1cccnc1)c1ccc(-n2ccnc2)cc1`, the inhibition was -10.3%. As for `CC(=O)c1ccc(N2CCN(S(=O)(=O)c3ccc4c(c3)CC(=O)N4C)CC2)cc1`, the inhibition is 8.9%. `O=C(Nc1ccc(C(F)(F)F)cc1)c1cccc(-n2cnnn2)c1`: the inhibition was 64.5% (active). As for `COC(=O)[C@@H]1CC(O)CN1C(=O)C12CC3CC(CC(C3)C1)C2` (stereo not given in full), the inhibition is -6.7%. The same measure for `Nc1nnnn1/N=C/c1cc([N+](=O)[O-])ccc1O`: -3.3%. The value for `Cc1ccc(S(=O)(=O)n2cnc3ccccc32)c(C)c1` was -4.2%; that for `CCOC(=O)N1CCN(Cc2nc3cc(NC(C)=O)ccc3n2C)CC1` was -7%. The same measure for `CC(C)[C@H](NC(=O)N1c2ccccc2NC(=O)[C@@H]1C(C)C)C(=O)N[C@H](C(=O)O)c1ccccc1`: -2.6%; for `COc1ccc(NC(=O)/C(Cl)=C(/Cl)S(=O)Cc2ccc(C)cc2)cn1` (stereo not given): 53.3% (active). For `CCOC(=O)N1CCN(Cc2nc3ccc([N+](=O)[O-])cc3c(=O)n2-c2cccc(OC)c2)CC1`, the inhibition is 72.4% (active). In the case of `O=C(C[C@H]1C[C@H](C(=O)N2CCOCC2)[C@@]2(CCC3CCCC3)c3[nH]c4ccc(Cl)cc4c3CCN2C1=O)NCc1ccco1`, the inhibition was 88.8% (active). Consider `CC(C)(C)NC(=O)NC(=O)COC(=O)Cc1ccc(Cl)cc1Cl`, for which the inhibition is 69.5% (active). Turning to `CCOC(=O)N1CCN(Cc2nc3c(c(=O)n(C)c(=O)n3C)n2Cc2ccccc2)CC1`, the inhibition is 4%. The value for `CCOc1ccc(Br)cc1S(=O)(=O)Nc1ccc(S(=O)(=O)Nc2cc(C)on2)cc1` was -8.8%; that for `O=S(=O)(Nc1cccc(Oc2ccc(Cl)cc2)n1)c1ccc(F)cc1` was 8.1%. `Oc1c(Br)cc(/C=N/NC(=S)NCC2CCCO2)cc1Br` (stereo not given): the inhibition is -3.3%.

For the compound `COc1ccc(C(C)=O)cc1COC(=O)Cn1cnc2ccccc2c1=O`, the inhibition is -2.7%. Turning to `COc1ccc(C2Nc3ccccc3C(=O)N2Cc2ccccc2)cc1Cn1nnc2ccccc21` (stereo not given), the inhibition was 35.8%. On to `O=C(NC(=S)NC1CCS(=O)(=O)C1)c1cccc([N+](=O)[O-])c1` (stereo not given), for which the inhibition is -3.5%. For the compound `O=C(CCl)Nc1ccc(Sc2ccc(NC(=O)CCl)cc2)cc1`, the inhibition was 2.8%.
